Screens (PubChem BioAssay)
BaF3 parental: parental Ba/F3 cell viability inhibition, counter-screen for JAK2V617F inhibitor project, murine pro-B, CellTiter-Glo luminescence; CellTiter-Glo ATP luminescence; inhibition, % at 5.6 µM; 1.1% of 220,000 active; AID 1486, 2009;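 active = inhibition above a per-campaign cutoff, the mean inhibition of all tested compounds plus 3 SD, cut at about 27% in these data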;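 also: 0% = DMSO wells and 100% = JAK Inhibitor I control wells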
KLF5 inhibitor: KLF5 expression inhibitors, primary screen, DLD-1 cells, luminescence | DLD-1 KLF5 promoter-luciferase reporter | inhibition, % at 5 µM | 0.23% of 290,000 active;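 active = inhibition above a per-plate limit of that plate's mean compound inhibition plus 3 SD, cut at about 60% in these data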;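 also: 0% = DMSO wells and 100% = LY294002 at 200 µM; higher means less KLF5 promoter-driven luciferase light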
Ba/F3 V617F tox: reduced viability of JAK2V617F-dependent Ba/F3 cells, primary screen, JAK2V617F inhibitor project, cell-based, Ba/F3 EpoR-JAK2V617F, luminescence; 1.1% of 220,000 active; ATP luminescence; inhibition, % at 5.6 µM;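 active = inhibition above the campaign mean plus 3 SD over all tested compounds, cut at about 24% in these data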;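 also: cytokine-independent growth of Ba/F3 cells driven by EpoR plus mutant JAK2; 0% = DMSO-treated cells and 100% = JAK inhibitor I control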
IEC-6 tox: cytotoxicity in IEC-6 intestinal epithelial cells, primary screen, cytotoxicity control for KLF5 inhibitor project, cell-based, luminescence; IEC-6 cytotoxicity, luminescence viability; inhibition, % at 5 µM; 0.78% of 290,000 active; in the data active = inhibition above about 22%;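 also: 0% = plate median of test compound wells and 100% = cytotoxic reference compound wells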
APP 5UTR inh: inhibitors of APP translation via 5'UTR reporter, primary screen, APP 5'UTR luciferase, SH-SY5Y cells; SH-SY5Y APP 5'UTR-luciferase reporter, luminescence; inhibition, % at 2 µM; 0.82% of 190,000 active;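 active = inhibition above a set limit, derived from the sample mean plus 3 SD, cut at about 45% in these data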
aSyn UTR inh: MLPCN primary screen, SNCA 5' untranslated region; alpha-synuclein 5'UTR reporter, inhibitor activity; inhibition, % (tested at 7.5 µM); 0.82% of 300,000 active; AID 1813, 2009; in the data active = inhibition above about 60%;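 also: H4 neuroglioblastoma cells stably carrying SNCA 5'UTR luciferase fusion; 0% = DMSO wells and 100% = positive control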
Active calls of the source: *; · = no result given. An excerpt weighted towards active compounds, which were near 2.2% of everything screened.

SMILES | BaF3 parental | KLF5 inhibitor | Ba/F3 V617F tox | IEC-6 tox | APP 5UTR inh | aSyn UTR inh
COc1cccc(C(=O)C2=NN(C(C)=O)CC2c2ccco2)c1 (stereo not given) | 38.5* | -48.1 | -4.9 | 3.7 | -3.1 | 17.9
CC(=O)C1=NN(c2ccccc2)C(c2cccs2)N1c1ccc(N(C)C)cc1 (stereo not given) | 70.4* | -87.3 | 81.5* | 7.9 | -10.3 | 2.2
CCCCCn1c(Sc2ncccn2)nc2c1c(=O)[nH]c(=O)n2C | 5.3 | -39.3 | 3.8 | 8.6 | 64.0* | 33.7
COc1ccc(Cn2cnc3c(N)c(C)c(C)cc32)cc1 | 7.2 | -14.5 | -0.8 | -4.3 | 4.9 | 24.3
CCOC(=O)c1c(C)[nH]c(C)c1S(=O)(=O)NC(CC)CN1CCOCC1 (stereo not given) | · | -24.6 | · | -4.7 | · | 13.4
CCOC(=O)c1sc(Nc2nc(C)cc(C)n2)nc1C | -0.9 | 23.7 | 5.9 | 2.1 | · | 84.1*
Cc1ccc(S(=O)(=O)Nc2cccc(C(=O)N3CCOCC3)c2)c(C)c1NS(C)(=O)=O | · | -13.4 | · | 1.0 | · | 4.7
O=C(Nc1nc(-c2ccccn2)cs1)c1cc(Cl)ccc1[N+](=O)[O-] | 60.7* | 64.2* | 71.7* | 83.1* | 75.9* | 115.9*
NC(=O)c1ccc[n+](CC(=O)c2ccc(NC(=O)c3ccccc3)cc2)c1 | · | -25.0 | · | 4.0 | · | -6.3
Cc1ccc2nc(SCC(=O)NCc3ccco3)[nH]c2c1 | -0.5 | -5.2 | -3.0 | 0.7 | 50.6* | -40.3
O=[N+]([O-])c1ccc(Sc2cccc[n+]2[O-])c2nonc12 | 104.8* | 12.5 | 99.0* | 100.1* | · | 84.8*
O=C(Nc1ccc(Cl)c(Cl)c1)Nc1ccccc1C(=O)O | 45.2* | -136.7 | 18.3 | -10.2 | -214.9 | -7.6
Cc1ccnc(NC(=O)c2ccc(S(=O)(=O)N3CCCC3)cc2)c1 | · | · | · | · | · | -30.4
CC(C(=O)O)n1c(-c2ccn[nH]2)n[nH]c1=S (stereo not given) | 1.5 | 1.7 | -0.4 | -0.3 | · | 6.0
COc1ccc(C(=O)N2CCN(c3ccc([N+](=O)[O-])c(NCCc4ccc(OC)c(OC)c4)c3)CC2)cc1 | 11.8 | -20.2 | 6.1 | 1.1 | 18.4 | 16.5
O=C(N/N=C\c1cc(Br)ccc1O)c1ccc(S(=O)(=O)N2CCCCC2)cc1 | 0.3 | -0.9 | -3.5 | 0.3 | 69.1* | 109.7*
Cc1ccc2nc(NNC(=O)c3ccc(S(=O)(=O)N4CCc5ccccc5C4)cc3)sc2c1 | 7.2 | 42.3 | 0.0 | -5.9 | 57.8* | 96.0*
CS(=O)(=O)N(CC(=O)NCCSCc1cccc(Cl)c1)c1ccccc1F | · | -19.3 | · | -3.0 | · | -4.4
CCOc1ccc(NC(=O)NCc2ccc3c(c2)OCO3)cc1 | · | -10.8 | · | 2.1 | · | 6.3
Cc1ccc(S(=O)(=O)Nc2cc(-c3nn(C)c(=O)c4ccccc34)ccc2N2CCOCC2)cc1 | 2.6 | -24.0 | -4.0 | -2.4 | 27.6 | 78.4*
C=CCN1CN(Cc2ccco2)CNC1=S | 2.6 | -8.5 | -3.1 | -3.4 | 62.0* | 9.0
CC(C)c1ccccc1NC(=O)C1C2C=CC(C2)C1C(=O)O (stereo not given) | · | -21.2 | · | -0.1 | · | -9.7
CC(C)C(=O)Nc1ccc(C(=O)N/N=C/c2cc(Br)cc(Br)c2O)cc1 | 5.2 | -36.5 | 3.3 | 0.1 | 45.7* | 7.7
CC1CCCC(NC(=O)COC(=O)CN2C(=O)C3CCCCC3C2=O)C1C (stereo not given) | 1.7 | -12.8 | -4.2 | -3.4 | 66.5* | -25.4
O=C(CCC(=O)Nc1nnc(C2CCCCC2)s1)NCc1ccc(F)cc1 | · | -2.3 | · | 5.4 | · | 4.8
Cc1nc(C(=O)O)cc2c1[nH]c1ccccc12 | · | · | · | · | · | 0.7
O=c1[nH][nH]cc1C=Nc1cc(Cl)ccc1O | 2.9 | -13.8 | 4.9 | 2.9 | 20.6 | -48.8
CCC(=O)NN1CCc2cc3ccc(C)cc3nc21 | · | -13.7 | · | -3.6 | · | 13.3
C=CCNc1nc2c(c(=O)n(C)c(=O)n2C)n1CCCCCC | 54.9* | -36.9 | 40.0* | 6.0 | 16.0 | -28.0
Cc1ccc(NC(=O)CN2C(=O)C3C4C=CC(C4)C3C2=O)cc1S(=O)(=O)N(C)C (stereo not given) | 2.5 | 40.2 | -0.7 | 1.8 | 54.9* | 17.7
